ADAM17 inh: ADAM17 inhibition, QFRET primary screen. recombinant ADAM17, EDANS/DABCYL FRET peptide cleavage. inhibition, % at 6.95 µM. hit rate 0.83% among 370,000;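 active = inhibition above the mean of compounds lying between control limits plus 3 SD, set per campaign, cut at about 8.5% in these data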
Ecoli rRNA inh: inhibits bacterial ribosomal RNA function over humanized ribosomes; E. coli WT GFP vs humanized-ribosome RFP mutants, fluorescence, 24 h; active compounds read low; DMSO median 0, no signal -100; GFP signal change (wild-type ribosome), % (test concentration not listed); hit rate 1.6% among 350,000; AID 720706;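 active = significant combined selectivity score with lowered wild-type GFP, culture density cut under 30%, mutant RFP and density less affected; inactive = any of these conditions unmet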
ADAM10 inh: inhibitors of human ADAM10. O14672. recombinant ADAM10, EDANS/DABCYL FRET peptide cleavage, 3 h. inhibition, % at 7 µM. hit rate 0.62% among 370,000. AID 720582;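 active = inhibition above a per-campaign cutoff equal to the mean of compounds falling between control-based bounds plus 3 SD, cut at about 20% in these data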
Target sequence (O14672 214-748 limits assumed): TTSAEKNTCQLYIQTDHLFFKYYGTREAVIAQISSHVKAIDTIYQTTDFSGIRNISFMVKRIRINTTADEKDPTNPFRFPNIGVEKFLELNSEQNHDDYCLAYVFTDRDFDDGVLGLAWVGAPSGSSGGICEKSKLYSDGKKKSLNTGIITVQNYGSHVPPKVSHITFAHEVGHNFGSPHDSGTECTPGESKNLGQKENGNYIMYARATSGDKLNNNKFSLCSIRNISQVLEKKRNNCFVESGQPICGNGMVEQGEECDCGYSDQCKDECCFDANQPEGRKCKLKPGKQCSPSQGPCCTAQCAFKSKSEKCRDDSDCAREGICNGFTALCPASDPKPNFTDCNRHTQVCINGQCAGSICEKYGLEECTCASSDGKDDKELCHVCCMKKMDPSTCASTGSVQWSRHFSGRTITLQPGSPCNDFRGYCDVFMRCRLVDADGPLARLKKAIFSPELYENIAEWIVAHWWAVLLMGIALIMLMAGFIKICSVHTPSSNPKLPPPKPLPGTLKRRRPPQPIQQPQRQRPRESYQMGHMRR
proKLK7 act: activates the human kallikrein-7 zymogen; activation, % at 7 µM; purified proKLK7, EDANS-DABCYL substrate fluorescence; 100% is mature enzyme control, 0% vehicle; hit rate 0.9% among 370,000;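 active = activation above the mean of all tested compounds plus 3 SD, computed per campaign excluding outliers beyond control limits, cut at about 13% in these data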
Target sequence (P49862 whole entry, looked up): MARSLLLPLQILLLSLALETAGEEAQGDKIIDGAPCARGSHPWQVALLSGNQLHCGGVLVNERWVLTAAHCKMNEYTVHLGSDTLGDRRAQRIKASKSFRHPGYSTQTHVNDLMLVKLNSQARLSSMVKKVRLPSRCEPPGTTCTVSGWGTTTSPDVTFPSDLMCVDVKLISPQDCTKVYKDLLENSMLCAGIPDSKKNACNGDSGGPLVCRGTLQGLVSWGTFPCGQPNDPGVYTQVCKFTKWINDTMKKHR
FGF22 binding: FGF22 (human) thermal shift binding | activity (Tm shift, normalised), % at 9.99 µM | recombinant FGF22 thermal shift, SYPRO orange fluorescence; percent of sucrose octasulfate shift, DMSO zero | Q9HCT0 | hit rate 1.5% among 340,000;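 active = mean Tm shift, scaled 0 neutral to 100 positive control, at about 1.3% or above, every replicate too, limit read from the data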
proKLK7 act conf: proKLK7 activation, confirmation; shares compounds with proKLK7 act; purified proKLK7, EDANS-DABCYL substrate fluorescence; scaled: vehicle 0, mature enzyme 100; activation, % at 7 µM; hit rate 68% among 3,200;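 active = activation, as change over the incubation, above the mean of all tested compounds plus 3 SD, cut at about 13% in these data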
EDANS interfere: counter-screen for kallikrein-7 activators: EDANS-DABCYL optical interference; EDANS-DABCYL substrate fluorescence interference, no enzyme, 4 h; solvent 0%, active enzyme control 100%; AID 686952; shares compounds with proKLK7 act; activation, % at 7 µM; hit rate 80% among 3,200;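 active = activation above the all-compound mean plus 3 SD, ignoring values outside control-based bounds, cut at about 4.8% in these data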;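 note: value is the 4 h activation minus the activation read at time zero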
ADAM10 confirm: confirmation of inhibitors of human ADAM10 | inhibition, % at 6.95 µM | shares compounds with ADAM10 inh | ADAM10 QFRET peptide cleavage, EDANS fluorescence | hit rate 1% among 2,100;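 active = inhibition above about 20% chosen separately for each screening run, limit read from the data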
ADAM17 ctr: counter-screen for ADAM10 exosite inhibitors: inhibitors of human ADAM17 | shares compounds with ADAM10 inh | ADAM17 QFRET peptide cleavage, EDANS fluorescence | inhibition, % at 6.95 µM | hit rate 0.5% among 2,100;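 active = mean triplicate inhibition above the solvent-only control wells' mean plus 3 SD, cut at about 12% in these data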
AID977621: growth inhibition of wild-type GFP E. coli, dose response, H69 mutant RFP, cherry-pick. shares compounds with Ecoli rRNA inh. E. coli wild-type GFP strain growth, fluorescence, 24 h. activity change, negative = inhibition at 50 µM. 1,900 tested, under 10 active. AID 977621;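 active = Wild-type ribosome reporter drop at least double the humanized mutant ribosome reporter drop, growth loss under a set limit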;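 note: wild-type GFP and H69 mutant RFP strains grown together 50/50 in each well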
AID977628: growth of wild-type and h24-humanized E. coli strains – h24 mutant RFP vs wild-type GFP, cherry-pick, dose response. AID 977628. E. coli WT GFP strain growth, fluorescence, 24 h. shares compounds with Ecoli rRNA inh. 1,900 tested, under 10 active. activity change, negative = inhibition at 50 µM;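 active = compound lowering the normal-ribosome reporter at least twice as much as the humanized-ribosome reporter, growth loss under a set limit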;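 note: wild-type GFP and h24 humanized RFP strains co-cultured 1 to 1 per well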
Each line names hits and unclear results; the compound was inactive in the other large screens (follow-up assays come after a bar, where shown). Only some compounds are listed: those with a hit (about 3.8% of all), similar ones and a draw of the others.

CO/N=C/C(C#N)c1ncc(C(F)(F)F)cc1Cl (stereo unspecified)	none (no result: ADAM17 inh, ADAM10 inh, proKLK7 act)
C[C@@H]1CN([C@H](C)CO)C(=O)c2cc(NC(=O)Nc3ccc(C(F)(F)F)cc3)ccc2O[C@H]1CN(C)C(=O)Nc1ccc(F)cc1	ADAM10 inh 35 | ADAM10 confirm inactive | ADAM17 ctr inactive
Nc1[nH]c(C(=O)c2ccccc2)c(-c2ccc3c(c2)OCO3)c1C(=O)NCCc1c[nH]c2ccccc12	Ecoli rRNA inh -14.8, ADAM10 inh 26.8 | ADAM10 confirm inactive | ADAM17 ctr inactive | AID977621 inconclusive
O=C(N/N=C\c1ccc(Cl)cc1Cl)c1sccc1-n1cccc1	ADAM10 inh 20 (no result: Ecoli rRNA inh, FGF22 binding) | ADAM10 confirm inactive | ADAM17 ctr inactive
O=C(CC1SC(=Nc2ccccc2)N(Cc2ccccn2)C1=O)Nc1ccc(Br)cc1 (stereo unspecified)	ADAM10 inh 22 (no result: Ecoli rRNA inh, FGF22 binding) | ADAM10 confirm inactive | ADAM17 ctr inactive
CN(C)CCCNC(=O)C[C@H]1C=C[C@H](NS(=O)(=O)c2ccccc2)[C@@H](CO)O1	none (no result: ADAM17 inh, ADAM10 inh, proKLK7 act)
COc1ccc(OC)c(-c2cc(C3CCN(c4ncccc4[N+](=O)[O-])CC3)[nH]n2)c1	ADAM10 inh 23.7 (no result: Ecoli rRNA inh, FGF22 binding) | ADAM10 confirm inactive | ADAM17 ctr inactive
O=C(C[C@@H]1C=C[C@H](NC(=O)C2CC2)[C@@H](CO)O1)NCc1ccncc1	none (no result: ADAM17 inh, ADAM10 inh, proKLK7 act)
C/C=C(\C)C(=O)N1CC2(CC(c3cccc(NC(=O)COc4ccc(Cl)cc4)c3)=NO2)C[C@@H]1C(N)=O (stereo partly specified)	ADAM10 inh 85.1 | ADAM10 confirm inactive | ADAM17 ctr inactive
COCCNC(=O)Cn1nc(-c2ccccc2OC)ccc1=O	none (no result: Ecoli rRNA inh, FGF22 binding)
O=C(C[C@H]1CC[C@@H](NC(=O)C2CCOCC2)[C@@H](CO)O1)Nc1ccccc1	none (no result: ADAM17 inh, ADAM10 inh, proKLK7 act, FGF22 binding)
O=C1c2ccccc2NC(c2cccc(F)c2)N1Cc1ccco1 (stereo unspecified)	Ecoli rRNA inh -33, proKLK7 act 22 | proKLK7 act conf inactive | EDANS interfere inactive | AID977621 inactive | AID977628 inactive
O=C(NC(=S)Nc1ccccc1N1CCCC1)c1ccc(-c2cccc([N+](=O)[O-])c2)o1	ADAM10 inh 20 (no result: Ecoli rRNA inh, FGF22 binding) | ADAM10 confirm inactive | ADAM17 ctr inactive
CCCNC(=O)[C@H]1[C@H](CO)[C@H]2Cn3c(ccc(-c4ccccc4OC)c3=O)[C@H]2N1S(C)(=O)=O	none (no result: ADAM17 inh, ADAM10 inh, proKLK7 act, FGF22 binding)
C[C@@H]1CN([C@@H](C)CO)C(=O)c2ccccc2-c2ccccc2CO[C@@H]1CN(C)Cc1ccc(Cl)c(Cl)c1	ADAM10 inh 22 | ADAM10 confirm inactive | ADAM17 ctr inactive
O=C(C[C@@H]1CC[C@@H]2[C@H](COC[C@H](O)CN2Cc2ccccc2)O1)NCc1ccccc1Cl	none (no result: ADAM17 inh, ADAM10 inh, proKLK7 act)
CC(=O)Nc1ccc2c(c1)C(=O)N(C)C[C@H](C)[C@@H](CN(C)S(C)(=O)=O)O2	none (no result: ADAM17 inh, ADAM10 inh, proKLK7 act, FGF22 binding)
COc1ccc(C(=O)N2CC3(CC(c4cccc(NC(=O)COc5ccc(Cl)cc5)c4)=NO3)C[C@@H]2C(N)=O)cc1 (stereo partly specified)	ADAM10 inh 23.0 | ADAM10 confirm inactive | ADAM17 ctr inactive
CN(C)CC(=O)N1[C@H](C(=O)NCc2ccccc2F)[C@@H](CO)[C@@H]2Cn3c(cccc3=O)[C@@H]21	none (no result: ADAM17 inh, ADAM10 inh, proKLK7 act, FGF22 binding)
C[C@@H]1CCCCO[C@H](CN(C)C(=O)Nc2ccc(F)cc2)[C@@H](C)CN([C@H](C)CO)C(=O)c2cc(NC(=O)c3ccccc3)ccc2O1	ADAM10 inh 23 | ADAM10 confirm inactive | ADAM17 ctr inactive
C[C@@H]1CN([C@H](C)CO)C(=O)c2cc(NC(=O)Nc3cccc4ccccc34)ccc2O[C@@H](C)CCCCO[C@@H]1CN(C)S(=O)(=O)c1ccccc1	none (no result: ADAM17 inh, ADAM10 inh, proKLK7 act, FGF22 binding)
CCc1ccc([C@H]2[C@@H]3C(=O)C[C@@H]4C(=O)N(C5CCCCC5)C(=O)[C@@H]4[C@@H]3CN2S(=O)(=O)c2ccc(C)cc2)cc1	ADAM10 inh 20 | ADAM10 confirm inactive | ADAM17 ctr inactive
CCOc1ccccc1Oc1coc2cc(OC)ccc2c1=O	none (no result: Ecoli rRNA inh, FGF22 binding)
COc1ccc(S(=O)(=O)N(C)C[C@H]2OCCCC[C@@H](C)Oc3ccc(NS(C)(=O)=O)cc3C(=O)N([C@H](C)CO)C[C@H]2C)cc1	none (no result: ADAM17 inh, ADAM10 inh, proKLK7 act)
COCCCNC(=O)/C(C#N)=C/c1c(N2CCN(c3ccccc3)CC2)nc2ccccn2c1=O	none
O=C(c1ccc2c(c1)OCO2)N1CC2(C1)[C@@H](c1ccccc1)[C@@H](CO)N2C(=O)C1CCCC1	none (no result: ADAM17 inh, ADAM10 inh, proKLK7 act, FGF22 binding)
COC(=O)CSc1cc(SCC(=O)OC)c(C#N)c(SCC(=O)OC)c1	none (no result: Ecoli rRNA inh, FGF22 binding)
COC(=O)C[C@@H]1CC[C@@H]2[C@H](COC[C@H](O)CN2CCC(F)(F)F)O1	none (no result: ADAM17 inh, ADAM10 inh, proKLK7 act)
COc1ccccc1C(=O)Nc1ccc2c(c1)OC[C@H](C)N(CC1CC1)C[C@H](C)[C@H](OC)CN(C)C2=O	none (no result: ADAM17 inh, ADAM10 inh, proKLK7 act, FGF22 binding)
C[C@H](NC(=O)C[C@H]1CC[C@@H](NC(=O)CN2CCOCC2)[C@H](CO)O1)c1ccccc1	none (no result: ADAM17 inh, ADAM10 inh, proKLK7 act)
C/C=C/c1ccc(C2[C@H]3CNC[C@@H]2N3S(=O)(=O)c2ccc(C)cc2)cc1 (stereo partly specified)	none (no result: ADAM17 inh, ADAM10 inh, proKLK7 act, FGF22 binding)
COc1cccc(NC(=O)N2CC3(C2)[C@@H](c2ccccc2)[C@@H](CO)N3C(=O)C2CC2)c1	none (no result: ADAM17 inh, ADAM10 inh, proKLK7 act, FGF22 binding)
C[C@H]1CCCCO[C@H](CN(C)C(=O)Nc2ccc(F)cc2)[C@@H](C)CN([C@@H](C)CO)C(=O)c2cc(NC(=O)Nc3ccc4c(c3)OCO4)ccc2O1	ADAM10 inh 23 | ADAM10 confirm inactive | ADAM17 ctr inactive
CC[C@@]12C(=O)N(c3cccc(Br)c3)C(=O)N1[C@H](c1cccc(C)c1)[C@@H]1C(=O)N(Cc3ccccc3)C(=O)[C@@H]12	ADAM10 inh 20.7 (no result: Ecoli rRNA inh, FGF22 binding) | ADAM10 confirm inactive | ADAM17 ctr inactive
CCOc1ccc(NC(=O)CN(C)C(=O)CSCc2cccc(C)c2)cc1OCC	ADAM10 inh 30 | ADAM10 confirm inactive | ADAM17 ctr inactive

Source: PubChem BioAssay (several laboratories)
